The values below come from PubChem BioAssay (Tox21).

Values without a mark were called inactive. Inconclusive results are not listed. Active and inactive are the calls of the source. Unless noted, the call rests on the fitted dose curve.

The nature of assay [1]: qHTS assay to identify small molecule antagonists of the sonic hedgehog signaling (Shh) pathway (AID 1259369). Further: nearly all actives have a fitted effect of over 45% in size. Further: potency means the concentration at half of the fitted maximal effect. In outline:
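Conditioned medium drives Shh signalling in 3T3Gli1-Luc cells; compounds in DMSO co-applied, 24hr at 37 C, then luciferase luminescence.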
In general terms: In qHTS, concentration-response curves come from the screen itself.

The target in assay [2] is Estrogen receptor beta (Homo sapiens) (UniProt Q92731). In words: qHTS assay to identify small molecule agonists of the estrogen receptor beta (ER-beta) signaling pathway (AID 1259377; active means well fitted activation curve with a large enough effect in the signal ratio in the repeat runs, not every such curve was filed as active; the % refers to the signal ratio). The essentials:
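Screening used GripTite ER-beta-UAS-bla cells held in 2% charcoal-stripped FBS medium. After overnight (16 hr) compound incubation at 37C, beta-lactamase activity was detected with a FRET substrate by fluorescence.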

For assay [3] the target is unchanged. In words: qHTS assay to identify small molecule antagonists of the estrogen receptor beta (ER-beta) signaling pathway (AID 1259378; active means well fitted inhibition curve with a large enough effect in the signal ratio in the repeat runs, not every such curve was filed as active; the % refers to the signal ratio; further: potency means the concentration at half of the fitted maximal effect). In outline: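 Antagonist mode: compounds added to beta-lactamase reporter HEK293T ER-beta-UAS cells stimulated with E2 (1nM final), 16 hr at 37C. LiveBLAzer B/G FRET substrate, 2 hours room temperature, fluorescence read-out.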

A short description of assay [4]: qHTS assay to identify small molecule agonists of the androgen receptor (AR) signaling pathway in the presence of an antagonist - cell viability counter screen (AID 1259379; active means well fitted curve in the direction sought with a large enough effect in the repeat runs; an effect the other way counts as inactive or inconclusive;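 further: MDA-kb2 human breast cancer cells carrying an MMTV luciferase reporter; series mostly up to about 92 µM; nearly all actives have a fitted effect of over 25% in size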). In outline:
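A CellTiter-Fluor read-out measured viability of MDA-kb2 reporter cells (MMTV promoter with AR and GR response elements). Treatment: nilutamide 3.0uM final with compounds at 15 concentrations, 16 hr, 37C, 0% CO2.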

The nature of assay [5]: qHTS assay to identify small molecule agonists of the estrogen receptor beta (ER-beta) signaling pathway - cell viability counter screen (AID 1259380; active means well fitted curve in the direction sought with a large enough effect in the repeat runs; an effect the other way counts as inactive or inconclusive; further: nearly all actives have a fitted effect of over 30% in size). The essentials: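 Cells used were ER-beta-UAS-bla HEK293T in medium with 2% charcoal-stripped FBS. They were treated for 16 hr at 37C. Viability came from CellTiter-Glo luminescence.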
A short description of assay [6]: qHTS assay to identify small molecule antagonists of the estrogen receptor beta (ER-beta) signaling pathway - cell viability counter screen (AID 1259382; active means well fitted curve in the direction sought with a large enough effect in the repeat runs; an effect the other way counts as inactive or inconclusive; further: series mostly up to about 92 µM; nearly all actives have a fitted effect of over 55% in size). In outline:
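Agonist-stimulated (1nM E2) ER-beta-UAS-bla HEK293T cells are incubated with library compounds for 16 hr at 37C. Cell viability is then assessed in the reporter-assay wells by adding CellTiter-Glo and reading luminescence after 30 min.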

Assay [7] addresses Estrogen receptor (Homo sapiens) (UniProt P03372). In words: qHTS assay to identify small molecule agonists of the estrogen receptor alpha (ER-alpha) signaling pathway in the presence of an antagonist (AID 1259383). Further: nearly all actives have a fitted effect of over 15% in size. Further: potency means the concentration at half of the fitted maximal effect. On activation: top concentration of the series differs between compounds. The essentials: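 Using VM7Luc4E2 cells seeded 24hr before treatment, antagonist ICI-182,780 (10.0nM final) was added, followed by compounds at 15 concentrations. Plates incubated 22hr; ONE-Glo luminescence quantified reporter activity.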

Assay [8] deals with Thyrotropin receptor (Homo sapiens) (UniProt P16473). In words: qHTS assay to identify small molecule antagonists of the thyroid stimulating hormone receptor (TSHR) signaling pathway (AID 1259385). Further: nearly all actives have a fitted effect of over 20% in size. The essentials:
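Antagonist mode: compound-treated TSHR-expressing HEK293 cells were stimulated with 1.5 ng/mL TSH (final) in presence of Ro20-1724 for 30 min at RT. HTRF cAMP detection after 1 h; each compound tested at 15 concentrations, triplicate.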

The nature of assay [9]: qHTS assay to identify small molecule agonists or antagonists of the thyroid stimulating hormone receptor (TSHR) signaling pathway - wild type cell line counter screen (AID 1259384). In outline: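 Counter screen in untransfected Hek293: compounds (15-point titration, triplicate) plus phosphodiesterase inhibitor Ro20-1724 added after 18 h plating; 30 min RT. Intracellular cAMP via competitive d2/cryptate immunoassay, 1 h incubation.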

The target of assay [10] is Androgen receptor (Homo sapiens) (UniProt P10275). The assay is described as follows: qHTS assay to identify small molecule agonists of the androgen receptor (AR) signaling pathway in the presence of an antagonist (AID 1259381). Further: nearly all actives have a fitted effect of over 15% in size. The essentials:
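Using human MDA-kb2 cells with an MMTV promoter–luciferase construct (AR and GR response elements), agonist activity is scored under 3.0uM nilutamide (final) co-treatment; 16hr incubation, 37C, luminescence readout via ONE-Glo.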

Sequence of Estrogen receptor beta (Homo sapiens) (Q92731 whole entry, looked up): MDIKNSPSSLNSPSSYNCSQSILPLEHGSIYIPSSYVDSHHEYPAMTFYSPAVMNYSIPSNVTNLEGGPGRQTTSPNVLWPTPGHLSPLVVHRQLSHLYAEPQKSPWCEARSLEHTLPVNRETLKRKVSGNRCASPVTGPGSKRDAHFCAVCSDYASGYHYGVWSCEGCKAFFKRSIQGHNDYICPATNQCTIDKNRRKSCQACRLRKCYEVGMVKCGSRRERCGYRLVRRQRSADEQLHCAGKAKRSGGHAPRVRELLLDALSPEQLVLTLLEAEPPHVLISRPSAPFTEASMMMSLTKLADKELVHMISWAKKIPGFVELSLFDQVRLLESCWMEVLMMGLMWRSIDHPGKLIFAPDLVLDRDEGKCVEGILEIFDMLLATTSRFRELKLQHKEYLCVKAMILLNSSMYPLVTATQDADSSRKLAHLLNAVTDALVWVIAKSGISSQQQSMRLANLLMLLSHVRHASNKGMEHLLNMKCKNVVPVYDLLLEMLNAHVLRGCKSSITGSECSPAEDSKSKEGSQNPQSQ
Sequence of Thyrotropin receptor (Homo sapiens) (P16473 whole entry, looked up): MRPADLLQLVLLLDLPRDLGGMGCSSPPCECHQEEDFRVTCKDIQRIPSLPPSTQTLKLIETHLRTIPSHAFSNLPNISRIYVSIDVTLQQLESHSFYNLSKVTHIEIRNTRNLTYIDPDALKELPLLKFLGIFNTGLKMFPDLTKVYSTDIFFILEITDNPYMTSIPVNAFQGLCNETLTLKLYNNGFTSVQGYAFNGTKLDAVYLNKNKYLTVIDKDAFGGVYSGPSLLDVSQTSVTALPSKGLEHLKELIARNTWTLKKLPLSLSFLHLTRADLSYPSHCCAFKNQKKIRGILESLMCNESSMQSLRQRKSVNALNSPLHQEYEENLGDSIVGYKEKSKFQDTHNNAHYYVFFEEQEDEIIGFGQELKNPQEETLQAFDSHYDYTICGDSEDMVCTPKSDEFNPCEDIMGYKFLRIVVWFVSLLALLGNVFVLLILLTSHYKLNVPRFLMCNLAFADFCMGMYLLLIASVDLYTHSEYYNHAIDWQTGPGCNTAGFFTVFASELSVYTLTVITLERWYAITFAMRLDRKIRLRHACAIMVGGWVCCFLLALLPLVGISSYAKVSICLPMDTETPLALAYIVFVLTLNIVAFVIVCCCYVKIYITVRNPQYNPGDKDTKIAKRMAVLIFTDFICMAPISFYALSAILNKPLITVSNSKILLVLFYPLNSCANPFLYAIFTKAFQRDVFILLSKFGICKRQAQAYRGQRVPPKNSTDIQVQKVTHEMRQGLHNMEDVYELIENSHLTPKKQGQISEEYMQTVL
Sequence of Estrogen receptor (Homo sapiens) (P03372 whole entry, looked up): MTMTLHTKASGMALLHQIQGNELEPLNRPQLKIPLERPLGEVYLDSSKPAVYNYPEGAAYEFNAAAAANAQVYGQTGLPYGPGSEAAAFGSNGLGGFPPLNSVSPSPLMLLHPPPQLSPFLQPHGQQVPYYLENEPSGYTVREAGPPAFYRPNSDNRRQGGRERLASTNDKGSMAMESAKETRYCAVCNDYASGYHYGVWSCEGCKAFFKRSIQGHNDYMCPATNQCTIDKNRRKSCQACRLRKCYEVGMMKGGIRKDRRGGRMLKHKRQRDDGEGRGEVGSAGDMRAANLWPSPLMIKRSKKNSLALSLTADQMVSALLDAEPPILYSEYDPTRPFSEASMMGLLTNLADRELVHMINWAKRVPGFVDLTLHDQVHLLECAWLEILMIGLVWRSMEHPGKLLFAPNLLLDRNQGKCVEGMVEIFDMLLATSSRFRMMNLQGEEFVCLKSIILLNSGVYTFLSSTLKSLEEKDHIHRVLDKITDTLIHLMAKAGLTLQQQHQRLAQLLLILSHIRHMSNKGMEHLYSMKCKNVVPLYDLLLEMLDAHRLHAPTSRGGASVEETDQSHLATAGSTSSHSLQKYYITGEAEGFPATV
Sequence of Androgen receptor (Homo sapiens) (P10275 whole entry, looked up): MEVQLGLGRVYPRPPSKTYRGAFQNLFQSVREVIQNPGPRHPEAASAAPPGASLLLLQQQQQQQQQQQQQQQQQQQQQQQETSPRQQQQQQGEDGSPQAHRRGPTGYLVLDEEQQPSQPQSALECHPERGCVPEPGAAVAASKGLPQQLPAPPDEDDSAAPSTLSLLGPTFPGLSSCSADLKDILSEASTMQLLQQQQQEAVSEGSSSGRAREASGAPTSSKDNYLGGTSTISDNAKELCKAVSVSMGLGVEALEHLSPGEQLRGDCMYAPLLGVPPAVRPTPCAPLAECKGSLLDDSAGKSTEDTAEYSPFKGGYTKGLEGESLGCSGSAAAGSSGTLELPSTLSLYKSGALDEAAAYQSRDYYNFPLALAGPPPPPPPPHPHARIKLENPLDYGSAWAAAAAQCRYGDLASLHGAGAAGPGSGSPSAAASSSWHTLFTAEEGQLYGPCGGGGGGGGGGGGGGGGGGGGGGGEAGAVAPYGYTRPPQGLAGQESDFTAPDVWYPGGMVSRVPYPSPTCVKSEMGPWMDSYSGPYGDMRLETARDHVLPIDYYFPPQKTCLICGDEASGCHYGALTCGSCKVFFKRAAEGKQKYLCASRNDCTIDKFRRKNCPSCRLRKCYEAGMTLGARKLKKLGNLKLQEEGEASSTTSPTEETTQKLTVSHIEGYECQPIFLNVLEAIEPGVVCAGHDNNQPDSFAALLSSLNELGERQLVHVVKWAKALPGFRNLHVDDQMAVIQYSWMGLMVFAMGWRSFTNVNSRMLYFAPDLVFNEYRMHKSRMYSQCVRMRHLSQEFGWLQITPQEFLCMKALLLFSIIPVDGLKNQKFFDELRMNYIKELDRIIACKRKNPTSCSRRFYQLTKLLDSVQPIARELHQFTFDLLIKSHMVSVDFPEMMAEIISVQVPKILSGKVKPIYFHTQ

As for `O=P(O)(Oc1ccccc1)Oc1ccccc1`, the Potency result in assay [1], in assay [3], in [4], in assay [5], in assay [6] and in [7] was “inactive” throughout. In addition, the Potency result in assay [8] was “inactive”. Also, the compound was classed as inactive in assay [2].

With `CCOc1nc(C(Cl)(Cl)Cl)ns1`, the Potency entry in assay [1], in assay [3], in assay [4], in assay [6], in assay [7] and in [9] was “inactive” each time. The outcome in assay [2] was inactive.

As for `CC(C)COP(=O)(OCC(C)C)OCC(C)C`, the Potency entry in [1], in assay [3], in assay [4], in [5], in assay [6] and in assay [9] was “inactive” in each case. Moreover, the Potency entry in assay [8] was “inactive”. Also, in [2], the outcome was inactive.

For `CCC/C(=N\OCC)C1=C(O)CC(CC(C)SCC)CC1=O` (stereo not given), in assay [1], the Potency was 30.8 µM (active). In addition, the compound was classed as inactive in assay [2]. Moreover, the Potency result in assay [3], in [4], in assay [5], in assay [6], in assay [7] and in assay [8] was “inactive” in each case.

For `CC(C(O)c1ccccc1)N(C)C/C=C/c1ccccc1` (stereo not given), the Potency entry in assay [1], in assay [3], in assay [4], in [10], in [6] and in assay [7] was “inactive” throughout. In addition, the Potency entry in assay [9] is “inactive”. For the same compound, in assay [2], the result was inactive.

For `CCOP(=O)(N=C1SCCS1)OCC`, the Potency result in [1], in assay [3], in [4], in [6], in assay [7] and in assay [9] was “inactive” in each case. For the same compound, the Potency entry in [8] was “inactive”. The result in [2] was inactive.

As to `O=C(N[C@H]1CN2CCC1CC2)c1cc2ccoc2cn1`, the Potency entry in [1], in assay [3], in [4], in [10], in [6] and in assay [7] was “inactive” throughout. The Potency entry in assay [9] and in assay [8] was “inactive” throughout. In addition, the outcome in assay [2] was inactive.

For `COC(C)(C)C`, the Potency entry in assay [1], in assay [3], in assay [4], in assay [5], in [6] and in assay [9] was “inactive” throughout. In addition, the call in assay [2] was inactive.

With `N#CC(O)c1ccccc1` (stereo not given), the Potency entry in [1], in [3], in assay [4], in [5], in [6] and in assay [9] was “inactive” throughout. Further, the Potency entry in assay [8] was “inactive”. The call in assay [2] was inactive.

As for `O=c1oc2ccccc2c(O)c1C1CCCc2ccccc21` (stereo not given), the Potency result in assay [1], in [3], in [4], in assay [6] and in assay [7] was “inactive” in each case. In addition, in assay [2], the result was inactive.

`CCOC(=O)C1(c2ccccc2)CCN(CCc2ccc(N)cc2)CC1`: the Potency entry in [1], in [3], in [4], in assay [10], in [6] and in assay [7] was “inactive” in each case. In addition, the Potency result in assay [9] and in assay [8] was “inactive” throughout. In assay [2], the call was inactive.

As for `CC(C=O)Cc1ccc2c(c1)OCO2` (stereo not given), the Potency entry in [1], in [3], in assay [4], in assay [5], in assay [6] and in assay [9] was “inactive” throughout. The Potency result in [8] was “inactive”. Moreover, the compound was called inactive in assay [2].

As for `CC(N)=S`, the Potency entry in assay [1], in [3], in assay [4], in assay [5], in [6] and in assay [9] was “inactive” in each case. The Potency entry in assay [8] is “inactive”. Further, the outcome in assay [2] was inactive.

For `NC1=NC(=O)C(c2ccccc2)O1` (stereo not given), the Potency result in [1], in assay [3], in assay [4], in assay [5], in [6] and in [8] was “inactive” in each case. The compound was classed as inactive in assay [2].

As to `CNC(=O)O/N=C(\C)SC`, the Potency entry in [1], in assay [3], in assay [4], in [6], in assay [9] and in assay [8] was “inactive” in each case. Further, the result in assay [2] was inactive.

On to `CCC(C)(C)c1cc(-n2nc3ccccc3n2)c(O)c(C(C)(C)CC)c1`, for which the Potency entry in assay [1], in assay [3], in assay [4], in assay [10], in assay [6] and in assay [8] was “inactive” each time. The call in assay [2] was inactive.

Turning to `ClCCOCOCCCl`, the Potency entry in assay [1], in [3], in assay [4], in assay [5], in [6] and in assay [9] was “inactive” in each case. In [8], the Potency result was “inactive”. Besides, the result in assay [2] was inactive.

Consider `CN1CCN(C(=O)O[C@H]2c3nccnc3C(=O)N2c2ccc(Cl)cn2)CC1`, for which the Potency entry in assay [1], in [3], in [4], in assay [5], in [6] and in assay [9] was “inactive” each time. Further, the Potency result in [8] was “inactive”. For the same compound, the outcome in assay [2] was inactive.

Take `CC(C)CC(N(C)C)C1(c2ccc(Cl)cc2)CCC1` (stereo not given): the Potency result in assay [1], in [3], in [4], in assay [6] and in assay [9] was “inactive” in each case. In [2], the compound was classed as inactive.

Consider `CC1COC2(c3ccccc3Cl)c3cc(Cl)ccc3NC(=O)CN12` (stereo not given), for which the Potency in assay [1] is 29.8 µM (active); in assay [3], 26.6 µM (active). Besides, the outcome in [2] was inactive. Also, the Potency entry in assay [4], in [10], in assay [6], in assay [7] and in [9] was “inactive” each time.

Turning to `CC(=O)[C@H]1CC[C@H]2[C@@H]3CC[C@H]4C[C@H](O)CC[C@]4(C)[C@H]3C(=O)C[C@]12C`, the Potency result in [1], in assay [3], in assay [4], in assay [6] and in [7] was “inactive” each time. Moreover, the compound was called inactive in assay [2].

Take `OCCSCSCCO`: the Potency result in [1], in [3], in assay [4], in assay [5], in [6] and in assay [7] was “inactive” throughout. Moreover, in [8], the Potency entry was “inactive”. Besides, the result in [2] was inactive.

On to `COC(=O)C(C)Oc1ccc(Oc2ccc(Cl)cc2Cl)cc1` (stereo not given), for which the Potency result in assay [1], in assay [3], in [4], in assay [5], in assay [6] and in [8] was “inactive” each time. In addition, the compound was classed as inactive in [2].

For the compound `COc1cccc(C(=O)NN(C(=O)c2cc(C)cc(C)c2)C(C)(C)C)c1C`, the Potency result in assay [1], in [3], in [4], in assay [5], in [6] and in [8] was “inactive” throughout. Also, the compound was called inactive in assay [2].

Regarding `CCCCOC(=O)c1ccccc1C(=O)O`, the Potency result in [1], in [3], in assay [4], in assay [10], in [6] and in assay [9] was “inactive” in each case. Also, the result in assay [2] was inactive.

In the case of `C[C@]12CC[C@H]3[C@@H](CC=C4C[C@@H](O)CC[C@@]43C)[C@@H]1CC[C@@H]2O`, the Potency entry in assay [1], in assay [3], in assay [4] and in assay [6] was “inactive” in each case. The compound was called inactive in assay [2].

For the compound `CCCCC(=O)Cl`, the Potency result in [1], in assay [3], in assay [4], in assay [5], in assay [6] and in [9] was “inactive” in each case. Besides, in [2], the compound was classed as inactive.

For the compound `CCCCOC(=O)c1ccccc1N`, the Potency entry in [1], in assay [3], in [4] and in assay [6] was “inactive” each time. In assay [2], the outcome was inactive.

`NC(=O)O`: the Potency result in assay [1], in assay [4], in assay [5], in assay [6], in [7] and in assay [9] was “inactive” each time.

For `CNNC`, the Potency entry in assay [1], in assay [3], in [4], in assay [5], in assay [6] and in [7] was “inactive” throughout.

On to `O=C(Oc1ccc(Br)cc1)N1CCN2CCC1CC2`, for which the Potency result in assay [1], in assay [4], in assay [5], in [6], in [7] and in assay [9] was “inactive” each time.

For `c1coc(-c2nc3ccccc3[nH]2)c1`, the Potency entry in assay [1], in assay [3], in assay [4], in [6], in assay [9] and in assay [8] was “inactive” each time. Moreover, in assay [7], the Potency is 7.7 µM (active).
